Records with an inconclusive call do not appear. Active and inactive are the calls of the source. How the source made its calls, unless noted: active means hit-call score of the fitted dose curve at least 0.9, where 1 is the maximum; inactive means score below 0.9.
What was measured:
[1] = VALA_TUBHUV_Antagonist_TubuleLength: VALA Sciences human Umbilical Vein Endothelial Tubule Formation (TUBHUV) Antagonism Assay (AID 2284325; active means hit-call score of the fitted dose curve at least 0.9, where 1 is the maximum)
Summary of the method: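 Tubule length was imaged via CD31 immunofluorescence after a further 3-day compound exposure in 10 ng/ml VEGF, following 3-day pre-culture of HUVEC with HDF at 1:3. Vehicle 0.1% DMSO; suramin (100 uM) inhibition control.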

[2] = VALA_TUBIPS_Antagonist_CellCount: Viability Assessment in the VALA Sciences human iPS-derived Endothelial Tubule Formation (TUBIPS) Antagonism Assay (AID 2284335; active means hit-call score of the fitted dose curve at least 0.9, where 1 is the maximum)
[3] = VALA_MIGHUV1_ScratchOnly_WoundArea: VALA Sciences human Umbilical Vein Endothelial Cell Migration (MIGHUV) Assay, Area of Scratch Wound Inhibited Recovery (AID 2284336; active means hit-call score of the fitted dose curve at least 0.9, where 1 is the maximum)
Summary of the method: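 Wound area remaining after 24 h recovery imaged by Hoechst nuclear fluorescence in scratched HUVEC cultures, chemicals added within 30 min of scratching across a 6-point series. Gain of signal fitted against 0.1% DMSO; cytochalasin D positive control.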

[4] = CCTE_Deisenroth_DEVTOX-GLR_legacy_CellCount: (Legacy) Viability Assessment in CCTE's DevTox GLR-Endo Assay, Deisenroth Lab (AID 2284331); settings: actives raise or lower the signal
Summary of the method: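 Viability is taken from imaged nuclei counts in fixed RUES2-GLR cultures after 48 h of differentiation under two 24 h-spaced chemical exposures, 10 concentrations from 1 nM to 200 uM, gain or loss versus DMSO baseline.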

[5] = tested on: SRY-box transcription factor 17 (SOX17) Protein Expression, Deisenroth Lab, SOX17 (gene 64321); test: CCTE_Deisenroth_DEVTOX-GLR_legacy_Sox17: (Legacy) CCTE's DevTox GLR-Endo Assay Evaluation of SRY-box transcription factor 17 (SOX17) Protein Expression, Deisenroth Lab (AID 2284341); settings: actives raise or lower the signal
Summary of the method: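 Endoderm-differentiation readout in RUES2-GLR human pluripotent cells at 48 h, concentrations spanning 1 nM - 200 uM. Sox17-positive cells divided by total cell count; gain or loss relative to DMSO solvent control, n=4 experimental replicates.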

Question: With Oc1ccc(C(c2ccc(O)cc2)(C(F)(F)F)C(F)(F)F)cc1 as the molecule, how does the outcome [1] read?
Answer: Its outcome is “inactive”.

Question: What about the outcome [2] of the same molecule?
Answer: Its outcome is “inactive”.

Question: And the outcome [3]?
Answer: The outcome was “inactive”.

Question: With C=CC(N)=O as the molecule, how does the outcome [4] read?
Answer: The outcome was “inactive”.

Question: And the outcome [5]?
Answer: The outcome was “inactive”.

Question: For CC1=C2C[C@H]3[C@@H](CC=C4C[C@@H](O)CC[C@@]43C)[C@@H]2CC[C@]12O[C@@H]1C[C@H](C)CN[C@H]1[C@H]2C, which outcome [4] is on record?
Answer: The outcome was “inactive”.

Question: What about the outcome [5] of the same molecule?
Answer: The outcome was “inactive”.

Reference: PubChem BioAssay (EPA / NIEHS)
